High-throughput results: PubChem, National Center for Advancing Translational Sciences (NCATS)
NS1 function inh: blocks influenza NS1 protein function; AID 2326; Potency, µM (top dose mostly 46.1 µM), without a hit: at the top dose activity, positive = more growth; 270,000 tested, 0.4% active; calls by dose curve; also: actives are rising curves; nearly all actives have a fitted effect of over 50% in size
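Read-out: OD600 growth recovery of NS1-expressing budding yeast. Cells grown overnight at 30C in -URA glucose medium, washed, resuspended and diluted 1:100 in 2% galactose assay medium, pH 6.0. Same strain lacking NS1 served as positive control.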
Vaccinia Venus: vaccinia inhibition (Venus reporter) | Vaccinia virus Venus reporter expression, fluorescence | 330,000 tested, 0.46% active | AID 720580 | Potency, µM (top dose mostly 36.5 µM), for the others: at the top dose activity change, negative = inhibition, hits mostly inhibitors; calls by dose curve; tested in A549 cells; also: % is scaled to controls: 0 for no effect and ±100 for the full control effect; nearly all actives have a fitted effect of over 30% in size
Pf growth 48h: P. falciparum growth inhibition at 48 hours (one generation); Potency, µM (doses to about 28.7 µM), for the others: at the highest dose activity change, negative = inhibition, actives largely listed as inhibitors; P. falciparum luciferase growth in erythrocytes, 48 h; 310,000 tested, 5.9% active; also: % is scaled to controls: 0 for no effect and ±100 for the full control effect
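In quantitative HTS format, infected erythrocytes bearing luciferase-reporter parasites were treated for a single generation at 37 C. Luminescence after adding detection reagent served as the growth measure.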
VACV mCherry inh: vaccinia inhibition (mCherry reporter) | Vaccinia virus mCherry reporter infection, fluorescence | Potency, µM (highest dose often 36.5 µM), for the others: at the highest dose activity change, negative = inhibition, most hits filed as inhibitors | 310,000 tested, 0.63% active; calls by dose curve; tested in A549 cells; also: % is scaled to controls: 0 for no effect and ±100 for the full control effect; nearly all actives have a fitted effect of over 35% in size
HCV inhibitor: HCV inhibition; AID 651820; Potency, µM (highest dose often 41.8 µM), for inactives: top-dose activity change, negative = inhibition, most hits filed as inhibitors; 340,000 tested, 3.4% active; Huh7.5.1 HCVcc-Cre infection, luciferase reporter, 44 h; also: % is scaled to controls: 0 for no effect and ±100 for the full control effect
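A cell-based infection assay in which seeded cells (1,000 per well) receive test compound after 4 h, are inoculated with HCVcc-Cre at approximately 0.5 moi, and are incubated 44 h before luminescence detection.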
Pf growth 96h: inhibits malaria parasite growth, 96 h | Potency, µM (doses to about 28.7 µM), for inactives: top-dose activity change, negative = inhibition, hits mostly inhibitors | P. falciparum luciferase reporter growth, 96 h | 320,000 tested, 6.9% active; also: % is scaled to controls: 0 for no effect and ±100 for the full control effect
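Erythrocytes infected with luciferase-expressing P. falciparum were dispensed at 2% hematocrit and 0.05% parasitemia (final), then incubated with compounds 96 hours at 37 C in 5% CO2. Luminescence after detection reagent addition reported growth.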
* marks the source's active call; other numbers are inactive results; i = inactive; ? = inconclusive; nt = no result shown; ! = a repeat was not active; [ ] = dose if it differs, or a comment. Shown are actives, neighbours in structure and some others; about 11% of the full set was active somewhere. Unless noted, calls follow the shape of the dose curve; as a rule, active = well fitted inhibition curve with a large enough effect; inconclusive = small, poorly fitted or top-dose-only effect, or another doubt; inactive = no such curve, though single readings can be large or run the other way. Potency is read from the fitted curve at half-maximal effect.

SMILES	NS1 function inh	Vaccinia Venus	Pf growth 48h	VACV mCherry inh	HCV inhibitor	Pf growth 96h
CCc1nc(NCCC(C)C)c(C#N)c2c1CCCC2	-4%	3%	nt	-8%	-6%	-15%
Cc1ccc(C(=O)N/C(=C\c2cn(C)c3ccccc23)C(=O)N2CCOCC2)cc1	14%	nt	2%	nt	23%	0%
Cc1cc(Cl)c(S(=O)(=O)N2CCSCC2)cc1OCC(=O)NC1CCCCC1	12%	nt	nt	nt	6.3µM*	11%
COc1ccc(COC(=O)c2ccc(Cl)c(S(=O)(=O)N3CC(C)OC(C)C3)c2)cc1 (configuration not stated)	nt	-14%	4.7µM*	-20%	14µM*	6.6µM*
CCOc1ccc(CCNC(=O)c2ccc(F)c(S(=O)(=O)N3CCOCC3)c2)cc1OCC	2%	-12%	?	-14%	?	?
COc1cccc(C2C3=C(N=c4s/c(=C\c5cccc(O)c5)c(=O)n42)c2ccccc2CC3)c1OC (configuration not stated)	?	?	2.3µM*	-26%	?	?
COc1ccc(SCCc2ccncc2)cc1	4%	-26%	17%	-11%	-1%	8%
COc1ccc(C([O-])=Nc2ccc[n+](-c3nc4ccccc4nc3NS(=O)(=O)c3ccccc3)c2)cc1	16%	nt	2.6µM*	nt	nt	13µM*
CCc1c(C(=O)Nc2ccc(S(=O)(=O)N3CCOCC3)cc2)csc1C	-26%	-14%	?	-7%	10µM*	16%
CCCc1nc2oc(C(=O)c3ccccc3)c(N)c2c2c1COC(C)(C)C2	-7%	-9%	nt	nt	?	?
CC(=O)c1cccc(NC(=O)C2CC(c3ccc(F)cc3)=NO2)c1 (configuration not stated)	1%	nt	nt	nt	-5%	nt
COc1ccc(C(=O)NCCNc2nc3ccc(C)cc3cc2C#N)cc1	7%	nt	?	nt	?	9.3µM*
CCC(Oc1cc(Cl)ccc1Cl)C(=O)N1CCC2(CC1)OCCO2 (configuration not stated)	-14%	nt	91%	nt	-2%	13%
COC(=O)CC1C(=O)NCCN1C(=S)Nc1cccc(C)c1 (configuration not stated)	10%	-8%	0%	-8%	11%	13%
COc1ccc(-c2cc3c(=O)n(CC(=O)NCc4cccnc4)ncn3n2)cc1	-7%	-3%	198%	i	-23%	15µM*
CCOC(=O)C(=O)/C(C#N)=C/Nc1ccc(F)cc1	15%	-1%	-1%	nt	8%	nt
NCCNCCNCCNCCN	nt	nt	-14%	nt	nt	-8%
COc1ccc(CCNC(=O)c2cc(-c3ccc(Cl)cc3)on2)cc1OC	nt	0%	nt	-14%	nt	nt
COc1ccc(-c2cc(CNC(C)=O)on2)cc1	7%	-7%	48%	nt	-6%	29%
Cc1ccc(C(=O)Nc2cccc(C(F)(F)F)c2)cc1NC(=O)c1cnnc2ccccc12	-4%	-11%	-3%	-11%	-12%	?
NC(=O)C(c1ccc(Br)cc1)c1ccc(C(=O)c2ccccc2)cc1 (configuration not stated)	-2%	-14%	-1%	?	10µM*	5%
O=C1C2C3C=CC(C3)C2C(=O)N1Nc1ccc([N+](=O)[O-])cc1[N+](=O)[O-] (configuration not stated)	6%	nt	-15%	nt	16%	?
CCCC(=O)Nc1nc(C)c(-c2csc(Nc3ccccc3C)n2)s1	2%	-19%	12µM*	-22%	-2%	?
CC[n+]1c(/C=C/c2ccc(OC)c(OC)c2)ccc2ccccc21	-15%	nt	1µM*	nt	2%	-19%
CCOc1cc(S(=O)(=O)Nc2ncn[nH]2)ccc1Br	8%	-3%	0%	-14%	19%	24%
SMILES	NS1 function inh	Vaccinia Venus	Pf growth 48h	VACV mCherry inh	HCV inhibitor	Pf growth 96h
CCN(CC(=O)Nc1cccc(F)c1)CC(=O)Nc1ccc2c(c1)OCCO2	nt	-11%	nt	i	nt	nt
Cc1ccc(-c2csc3nc(C)n(N)c(=O)c23)o1	-1%	nt	nt	nt	-30%	90%
C/C(=N/NC(=O)NC12CC3CC(CC(C3)C1)C2)c1ccccc1	0%	nt	?	nt	?	0.74µM*
CCCCCN(C(=O)CCC(=O)OCC(=O)N(CC)c1ccccc1)c1c(N)n(CCCC)c(=O)[nH]c1=O	nt	5%	0%	-23%	?	20%
CN(C)/C=C1\N=C(c2ccc(Cl)cc2Cl)OC1=O	-10%	nt	nt	nt	?	nt
O=C(NC1CCN(Cc2ccccc2)CC1)C1CCN(S(=O)(=O)c2ccccc2)CC1	3%	-11%	15%	-28%	?	?
COc1cc2sc(-c3ccccc3OC)c(-c3ccc(O)cc3)c2cc1OC	nt	-25%	nt	?	11µM*	nt
O=C(Oc1nsnc1N1CCCCC1)N1CCOCC1	2%	?	0%	14µM*	5%	7%
CCSc1ncc(Cl)c(C(=O)Nc2sc3c(c2C(=O)NCc2cccnc2)CCCC3)n1	7%	-9%	?	i	10µM*	?
CCc1nc(SCC(=O)Nc2ccc(OC)cc2[N+](=O)[O-])n[nH]1	6%	nt	111%	nt	-4%	57%
C/C(=N\NC(=O)c1ccc2c(c1)OCO2)c1cccnc1	-8%	nt	18%	nt	21%	-7%
CCN(Cc1ccccc1)C(=O)c1ccc(CNS(=O)(=O)c2ccc(C)cc2)cc1	-14%	-22%	?	-11%	5%	-13%
CCN(c1ccc(C)cc1C)S(=O)(=O)c1nnc(NC(=O)C(C)C)s1	5%	nt	13µM*	nt	-8%	-6%
CCCCc1nc2ccccc2c(N)c1CCC (tested in a mixture with another compound)	-23%	-26%	9.3µM*	?	-55%	?
CCCC1N=C2c3ccccc3N=C(SCC(=O)NCCc3ccc(Cl)cc3)N2C1=O (configuration not stated)	nt	-2%	nt	-1%	nt	nt
CCn1c(=O)n(-c2ccc(Cl)cc2)c(=O)c2c3c(sc21)COC(C)(C)C3	-1%	nt	?	nt	-22%	7.4µM*
CCOC(=O)c1ccc(NS(=O)(=O)c2c(C)nc3sccn3c2=O)cc1	1%	-14%	31%	-11%	-24%	10µM*
